Test systems include NCI-H23 lung; NCI-H226 lung; NCI-H322M lung; HOP-62 NSCLC; NCI-H460 lung; HOP-92 NSCLC; NCI-H522 lung; A549/ATCC NSCLC; 786-0 renal; COLO 205 colon; DU-145 prostate; K-562 leukemia; MALME-3M melanoma; MDA-MB-231 breast; RXF 393 renal; SF-268 CNS; SF-295 CNS; SF-539 CNS; UACC-257 melanoma; M14 melanoma.
Holding throughout (test): NCI-60 one-dose screen, 48 h (100 = growth as untreated, 0 = no growth, -100 = all killed)
Details in all cases: 10 µM unless noted

Molecules are shown by their SMILES. This is part of a sample that, as a whole, favours compounds with a hit. Of some 83,000 tested, about 20% had one in any assay.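 Single-concentration screen, 48 h exposure, 96-well plates. Endpoint: percent growth. Below 10 = active.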 Unmarked numbers belong to inactive results. Calls of active or inactive are those of the source.

With `CCCCC1CCCC12NC(=O)NC2=O` (stereo not given), the growth with NCI-H23 lung is 99.3%; in the experiment on NCI-H226 lung it was 88.5%; in the experiment with NCI-H322M lung it was 98.3%; with HOP-62 NSCLC, 99.3%; in the experiment with NCI-H460 lung, 117%; with HOP-92 NSCLC, 93.6%. Besides, the growth is 106% with NCI-H522 lung; 117% in the experiment with A549/ATCC NSCLC; 105% with 786-0 renal; 120% in the experiment with COLO 205 colon; 109% in the experiment with DU-145 prostate; 127% in the experiment with K-562 leukemia. The growth with MALME-3M melanoma was 100%; in the experiment with MDA-MB-231 breast, 107%; with RXF 393 renal it was 113%; in the experiment with SF-268 CNS, 99.5%; with SF-295 CNS it was 109%; in the experiment on SF-539 CNS, 113%. Besides, the growth is 112% in the experiment with UACC-257 melanoma and 109% with M14 melanoma.

Take `Oc1c(I)cc(I)cc1CNCCCN(Cc1ccccn1)Cc1ccccn1`: the growth is -37% (active) in the experiment with NCI-H23 lung; -78.4% (active) in the experiment with NCI-H226 lung; -75.3% (active) in the experiment with NCI-H322M lung; -52.7% (active) in the experiment with HOP-62 NSCLC; -57.2% (active) in the experiment with NCI-H460 lung; -76.1% (active) in the experiment with HOP-92 NSCLC. For the same compound, the growth with NCI-H522 lung is -56.4% (active); in the experiment with A549/ATCC NSCLC, -51.8% (active); with 786-0 renal, -95.4% (active); in the experiment on COLO 205 colon, -34.2% (active); in the experiment with DU-145 prostate, -45.8% (active); in the experiment on K-562 leukemia, 5.96% (active). For the same compound, the growth is -73.2% (active) in the experiment on MALME-3M melanoma; -66.2% (active) with MDA-MB-231 breast; -86.6% (active) with RXF 393 renal; -27.3% (active) in the experiment on SF-268 CNS; -83.6% (active) in the experiment with SF-295 CNS; -88.3% (active) in the experiment on SF-539 CNS. The results for the growth with UACC-257 melanoma and in the experiment with M14 melanoma were -41.5% (active) and -72% (active), respectively.

Consider `C=C1CC[C@@]2(C#N)[C@H]3[C@H](CC[C@@H]2C)[C@@H](C)C[C@@H](CC(C)(C)C#N)[C@H]13`, for which the growth in the experiment with NCI-H23 lung is 44.1%; with NCI-H226 lung, 62.7%; in the experiment with NCI-H322M lung, 90.2%; in the experiment with HOP-62 NSCLC it was 41.9%; with NCI-H460 lung, 22.8%; in the experiment on HOP-92 NSCLC, -16.9% (active). The growth in the experiment on NCI-H522 lung is 47.7%; in the experiment on A549/ATCC NSCLC it was 42.9%; in the experiment with 786-0 renal, 43%; with COLO 205 colon, 35.5%; with DU-145 prostate it was 45.4%; with K-562 leukemia, 9.97% (active). In addition, the growth in the experiment with MALME-3M melanoma was 103%; in the experiment on MDA-MB-231 breast, 61.3%; in the experiment with RXF 393 renal it was 86.2%; in the experiment on SF-268 CNS, 47%; with SF-295 CNS it was 14.4%; in the experiment on SF-539 CNS, 43.9%. Moreover, the growth with UACC-257 melanoma was 71.9%; in the experiment on M14 melanoma, 20.9%.

In the case of `Cc1ncc(C(=O)Nc2ccc(CN3CCN(C)CC3)c(C(F)(F)F)c2)cc1C#Cc1ccc(N)nc1`, the growth is 3.94% (active) in the experiment with NCI-H23 lung; -3.96% (active) in the experiment with NCI-H226 lung; 20.1% in the experiment on NCI-H322M lung; 18.7% in the experiment on HOP-62 NSCLC; -60.3% (active) in the experiment with NCI-H460 lung; -15.9% (active) in the experiment on HOP-92 NSCLC. The growth was -8.12% (active) in the experiment on NCI-H522 lung; 11.3% with A549/ATCC NSCLC; -48.8% (active) in the experiment on 786-0 renal; 5.35% (active) with COLO 205 colon; 18.1% with DU-145 prostate; 5.34% (active) in the experiment on K-562 leukemia. The growth in the experiment with MALME-3M melanoma is -88.9% (active); in the experiment with MDA-MB-231 breast it was -64.3% (active); with RXF 393 renal, -60.2% (active); in the experiment with SF-268 CNS, -11.9% (active); in the experiment on SF-295 CNS, 18.5%; with SF-539 CNS, -39.3% (active). Moreover, the growth was 0.961% (active) with UACC-257 melanoma and -56.8% (active) in the experiment on M14 melanoma.

For the compound `COC(=O)c1ccc2[nH]c(O)c(C(=Nc3ccc(N(C)C(=O)CN4CCN(C)CC4)cc3)c3ccccc3)c2c1`, the growth is 31.1% in the experiment with NCI-H23 lung; 19% with NCI-H226 lung; 76.8% in the experiment with NCI-H322M lung; 26.1% in the experiment with HOP-62 NSCLC; 24.9% with NCI-H460 lung; 59.7% with HOP-92 NSCLC. The growth was 50.3% in the experiment on NCI-H522 lung; 39.4% in the experiment with A549/ATCC NSCLC; 1.61% (active) in the experiment with 786-0 renal; 11.4% in the experiment with COLO 205 colon; 21.5% in the experiment with DU-145 prostate; 9.67% (active) in the experiment on K-562 leukemia. The growth in the experiment on MALME-3M melanoma was -6.01% (active); with MDA-MB-231 breast it was 22.6%; in the experiment on RXF 393 renal, -39.3% (active); in the experiment with SF-268 CNS it was 27.7%; in the experiment on SF-295 CNS it was 27.3%; with SF-539 CNS, -25.5% (active). The growth was 35.4% in the experiment on UACC-257 melanoma and 11.2% in the experiment with M14 melanoma.

As for `O=C(Cc1ccc2c(c1)OCCO2)Nc1nc2ccc(F)cc2s1`, the growth in the experiment with NCI-H23 lung was 87.1%; with NCI-H226 lung it was 104%; in the experiment with NCI-H322M lung it was 105%; in the experiment with HOP-62 NSCLC it was 93.4%; in the experiment with NCI-H460 lung, 103%; in the experiment on HOP-92 NSCLC it was 109%. The growth in the experiment on NCI-H522 lung is 87.2%; in the experiment on A549/ATCC NSCLC, 102%; in the experiment with 786-0 renal, 104%; with COLO 205 colon it was 124%; in the experiment with DU-145 prostate it was 107%; with K-562 leukemia it was 76.3%. Besides, the growth with MALME-3M melanoma was 97.3%; in the experiment with MDA-MB-231 breast, 115%; with RXF 393 renal, 43%; in the experiment with SF-268 CNS, 119%; in the experiment on SF-295 CNS, 106%; in the experiment with SF-539 CNS, 101%. Besides, the growth is 109% in the experiment on UACC-257 melanoma and 100% with M14 melanoma.

In the case of `COc1cc(C(=O)c2cc(C)c3[nH]c4ccc(O)cc4c3c2C)cc(OC)c1OC`, the growth was 31.4% in the experiment with NCI-H23 lung; 53% in the experiment on NCI-H226 lung; 33.7% in the experiment with NCI-H322M lung; 40.1% in the experiment on HOP-62 NSCLC; 8.93% (active) in the experiment on NCI-H460 lung; 32.2% in the experiment with HOP-92 NSCLC. The growth with NCI-H522 lung was 33.7%; in the experiment with A549/ATCC NSCLC, 22.7%; in the experiment on 786-0 renal it was 13.8%; in the experiment with COLO 205 colon it was 7.01% (active); with DU-145 prostate, -13.4% (active); with K-562 leukemia it was 7.07% (active). For the same compound, the growth was -8.11% (active) in the experiment on MALME-3M melanoma; 28.3% with MDA-MB-231 breast; 31.9% with RXF 393 renal; 24% with SF-268 CNS; 9.6% (active) in the experiment with SF-295 CNS; 1.71% (active) with SF-539 CNS. In addition, the values for the growth in the experiment with UACC-257 melanoma and in the experiment on M14 melanoma were 64.8% and 22.3%, respectively.

These data come from PubChem BioAssay (NCI).
